Test [1] in a line: inhibitors of TNFa-induced NFkB p65 translocation, primary screen, imaging, HUVEC, MLSMR starter and 10KST1 sets (AID 438;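 active = inhibition above 20% together with a positive visual image hit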;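 note: compound added about 3h40 before a 20 min TNFalpha stimulation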;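 for inhibition: signal is the nuclear over cytoplasmic p65 intensity ratio per well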). The settings on record: HUVEC TNFa-induced p65 nuclear translocation; cell count: measured here: nuclei count (cytotoxicity indicator), at 2.08 µM; inhibition: at 2 µM, stronger effect = higher value, 0% TNFa-plus-vehicle, 100% no-TNFa wells.
The nature of test [2]: reduction of polyQ htt aggregates in cells – imaging, exon1htt(103Q)mCFP cells, high-content imaging, primary screen (AID 483;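 active = visual image review flags a hit and inhibition of aggregation exceeds 20%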;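 note: compound exposure lasted 3 days before fixation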;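 for nuclei count: percent of the per-plate median nuclei count of sample wells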). The settings on record: exon1htt(103Q)mCFP cell line, aggregate imaging, at 2 µM; inhibition of aggregation: stronger effect = higher value; nuclei count: measured here: cell count, toxicity.
The nature of test [3]: endothelial E-selectin expression blockers – imaging, HUVEC, immunofluorescence, MLSMR starter and 10KST1 sets, primary screen (AID 487).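 For inhibition: signal is fraction of cell area covered by stained E-selectin grains.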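 For nuclei count: 100% = median nuclei count of all wells on the same plate.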 The settings on record: HUVEC TNFalpha-induced E-selectin immunofluorescence imaging, at 2 µM; inhibition: stronger effect = higher value; nuclei count: measured here: cell number, toxicity.
The target in test [4] is Voltage-gated potassium channel subunit beta-2 (Rattus norvegicus) (UniProt P62483). Nature of the test: inhibitors of rat Kvbeta2 reductase activity – biochemical, NADPH fluorescence, primary screen (AID 622;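 active = fluorescence slope higher than the sample average by over 3 SD, cut at about -0.22 in these data, passing the limit was not always enough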;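 note: slope of raw intensity against log time taken from 70 to 1610 s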). The settings on record: recombinant KvBeta, 4-cyanobenzaldehyde reduction, at 10 µM, stronger effect = higher value.
Voltage-gated potassium channel subunit beta-2 (Rattus norvegicus), sequence (P62483 whole entry, looked up): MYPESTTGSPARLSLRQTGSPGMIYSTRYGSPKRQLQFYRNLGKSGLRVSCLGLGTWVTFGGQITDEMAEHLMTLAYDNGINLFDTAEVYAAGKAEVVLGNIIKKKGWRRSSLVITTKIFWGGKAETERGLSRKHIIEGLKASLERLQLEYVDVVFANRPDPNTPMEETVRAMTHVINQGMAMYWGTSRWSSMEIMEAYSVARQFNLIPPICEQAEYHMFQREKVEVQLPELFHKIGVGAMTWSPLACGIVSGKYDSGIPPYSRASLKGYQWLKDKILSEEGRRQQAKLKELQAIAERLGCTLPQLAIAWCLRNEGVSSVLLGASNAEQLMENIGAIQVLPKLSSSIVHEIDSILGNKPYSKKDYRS
Test [5] shares this target. Nature of the test: enhancers of rat Kvbeta2 NADPH turnover – biochemical, NADPH fluorescence, primary screen (AID 623;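 active = NADPH fluorescence slope more negative than the mean of all samples by about 3 SD, 99.7% confidence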;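 note: fluorescence intensity change per second fitted from 20 to 320 s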). The settings on record: Recombinant KvBeta, NADPH fluorescence decrease slope, 10 min; at 10 µM; stronger effect = lower value.
The target of test [6] is Alpha-2C adrenergic receptor (Homo sapiens) (UniProt P18825). Kind of test: compounds altering alpha2C-coupled GIRK flux – cell-based, HEK293 alpha2C/GIRK1/2, thallium flux, primary screen (AID 624;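 active = fluorescence slope after compound addition differing from the mean of all screened samples at 99.7% confidence, in either direction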;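 note: slope of fluorescence ratio to pre-addition baseline per second over 15 to 24 s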). The settings on record: thallium flux BTC fluorescence, at 10 µM, actives lie on both sides.
Alpha-2C adrenergic receptor (Homo sapiens), sequence (P18825 whole entry, looked up): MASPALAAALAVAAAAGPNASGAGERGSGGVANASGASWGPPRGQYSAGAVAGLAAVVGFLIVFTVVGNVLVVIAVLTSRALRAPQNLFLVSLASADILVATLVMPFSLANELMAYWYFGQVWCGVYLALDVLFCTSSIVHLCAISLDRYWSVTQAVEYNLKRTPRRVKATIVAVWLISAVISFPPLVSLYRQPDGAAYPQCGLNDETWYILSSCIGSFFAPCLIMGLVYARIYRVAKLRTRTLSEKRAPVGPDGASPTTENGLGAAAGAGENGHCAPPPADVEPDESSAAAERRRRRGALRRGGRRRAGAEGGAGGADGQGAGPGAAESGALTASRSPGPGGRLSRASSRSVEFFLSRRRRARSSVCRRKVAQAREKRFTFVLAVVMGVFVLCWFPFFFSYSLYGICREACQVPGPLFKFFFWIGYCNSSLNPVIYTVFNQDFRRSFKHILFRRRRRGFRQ
Test [7] can be described thus: blockers of RIG-like receptor reporter activation – cell-based, Sendai virus stimulus, luciferase, 10K MLSCN set, TLR/RLR signaling modifier project, primary screen (AID 602276;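 active = inhibition at or above 50% at 10 µM; inactive = inhibition below 50%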;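 note: firefly luciferase from ISG56 promoter only with Renilla not read in this screen; 0% = Sendai virus plus DMSO and 100% = medium plus DMSO without virus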). The settings on record: HEK293 RL24 IRF3 luciferase reporter, at 10 µM, stronger effect = higher value.
Test [8] in a line: TLR3 IRF3 reporter activation blockers – cell-based, poly I:C stimulus, luciferase, 10K MLSCN set, primary screen (AID 602277;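 active = inhibition of the reporter signal at or above 50%; inactive = inhibition below 50%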). The settings on record: HEK293-TLR3 RL24 IRF3 luciferase reporter, at 10 µM, stronger effect = higher value. In general terms: In a reporter assay the amount or activity of a reporter protein is the signal.

The structures appear in SMILES notation. Calls of active or inactive are those of the source.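 Rule for the calls, unless noted: active = visually confirmed hit in the image check and inhibition above 20%; inconclusive = visually confirmed hit but inhibition not above 20%; inactive = no visual hit in the image check.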

From PubChem BioAssay come the findings set out here.

For orientation: inhibition means the relative decrease from the control value, in per cent. For the compound `Cc1nc2cc(N3CCCCC3)c(NC(=O)c3cccnc3)cc2c(=O)n1Cc1ccccc1`, the cell count in test [1] was 751. The inhibition is -10.1% (inactive) in test [1], -2% (inactive) in test [3], -3.36% (inactive) in test [7] and -14% (inactive) in test [8]. For the same compound, in test [2], the inhibition of aggregation was 1.2% (inactive). Moreover, the nuclei count was found to be 93.3% in test [2] and 99.1% in test [3]. Also, the fluorescence slope in test [4] is -0.167 (inactive). Moreover, the NADPH fluorescence slope in test [5] was 2.6e-06 (inactive). Moreover, in test [6], the slope was 0.00435 (inactive).

For the compound `CCCCCn1c(N2CCN(Cc3ccccc3)CC2)nc2c1c(=O)[nH]c(=O)n2C`, the cell count in test [1] worked out at 675. Also, the inhibition in test [1] is 1.9% (inactive); in test [3], -13.6% (inactive); in test [7] it was 14.2% (inactive); in test [8], 16.8% (inactive). Moreover, the inhibition of aggregation in test [2] is -11.5% (inactive). For the same compound, the nuclei count in test [2] is 101%; in test [3], 107%. For the same compound, the fluorescence slope in test [4] is -0.625 (inactive). In test [5], the NADPH fluorescence slope is -2.8e-05 (inactive). Also, the slope in test [6] is 0.0038 (inactive).

With `O=c1oc2ccccc2c2c1ncn2-c1ccccc1`, the cell count in test [1] is 375. The inhibition in test [1] is 0% (inactive); in test [3], -9.9% (inactive); in test [7], 16.7% (inactive); in test [8] it was 27.6% (inactive). Moreover, in test [2], the inhibition of aggregation is -20.2% (inactive). For the same compound, the results for the nuclei count in test [2] and in test [3] were 113% and 114%, respectively. Also, in test [4], the fluorescence slope was -0.45 (inactive). The NADPH fluorescence slope in test [5] is 7.5e-05 (inactive). Besides, the slope in test [6] was 0.00569 (inactive).

In the case of `CC(=O)C1=C(C)Nc2ncnn2C1c1cccc(OCc2ccccc2)c1` (stereo not drawn), in test [1], the cell count was 610. The inhibition was 0% (inactive) in test [1], -51.7% (inactive) in test [3], 11.8% (inactive) in test [7] and 29% (inactive) in test [8]. Also, the inhibition of aggregation in test [2] was 2.1% (inactive). Besides, the values for the nuclei count in test [2] and in test [3] were 103% and 122%, respectively. In addition, in test [4], the fluorescence slope was -0.559 (inactive). Further, the NADPH fluorescence slope in test [5] was 4.9e-06 (inactive). In addition, the slope in test [6] is 0.0069 (inactive).

In the case of `Cc1nnc(SCc2ccccc2F)n1NCc1cccs1`, the cell count in test [1] came out at 767. For the same compound, the inhibition in test [1] is -3.9% (inactive); in test [3] it was -71% (inactive); in test [7], -2.84% (inactive); in test [8] it was -9.57% (inactive). In addition, the inhibition of aggregation in test [2] is -8.1% (inactive). The nuclei count in test [2] came to 106%; in test [3] it was 113%. Besides, the fluorescence slope in test [4] is -0.47 (inactive). Besides, the NADPH fluorescence slope in test [5] was -4.7e-05 (inactive). Moreover, the slope in test [6] is 0.00631 (inactive).

`COC(=O)COc1cccc(NC(=O)COc2ccccc2)c1`: the cell count in test [1] came out at 349. The inhibition in test [1] is -2.7% (inactive); in test [3] it was -94.8% (inactive); in test [7] it was 1.13% (inactive); in test [8], 20.7% (inactive). In test [2], the inhibition of aggregation was -0.4% (inactive). Moreover, the figures for the nuclei count in test [2] and in test [3] were 115% and 104%, respectively. The fluorescence slope in test [4] is -0.336 (inactive). Also, the NADPH fluorescence slope in test [5] was 3.4e-07 (inactive). In addition, the slope in test [6] was 0.00642 (inactive).

Turning to `CCOc1cc(C2C(C#N)=C(N)Oc3n[nH]c(CC)c32)ccc1OCCN1CCOCC1` (stereo not drawn), the cell count in test [1] turned out to be 421. For the same compound, the inhibition in test [1] was 23.4% (active); in test [3], -49.3% (inactive); in test [7] it was 14.3% (inactive); in test [8], 15.9% (inactive). Also, in test [2], the inhibition of aggregation was 12.6% (inactive). Moreover, the nuclei count was determined as 108% in test [2] and 101% in test [3]. Further, in test [4], the fluorescence slope is -0.506 (inactive). Moreover, the NADPH fluorescence slope in test [5] was -3.1e-05 (inactive). The slope in test [6] was 0.00486 (inactive).

As to `CCOC(=O)CN1CC23C=CC(O2)C(C(=O)Nc2ccc(C(C)=O)cc2)C3C1=O` (stereo not drawn), in test [1], the cell count worked out at 813. Also, the inhibition in test [1] is -6.9% (inactive); in test [3] it was -18.4% (inactive); in test [7], -3.34% (inactive); in test [8], 7.25% (inactive). Also, the inhibition of aggregation in test [2] is -2.6% (inactive). Further, the nuclei count in test [2] and in test [3] was 127% each time. Also, the fluorescence slope in test [4] is -0.574 (inactive). Also, the NADPH fluorescence slope in test [5] is -2.3e-05 (inactive). Further, in test [6], the slope was 0.00637 (inactive).
